Records with an inconclusive call do not appear. Active and inactive are the calls of the source.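 The calls were made as follows, unless noted: active = response below a set limit, under 55% cells CD8-positive and vesicle-bound, and CD8 cells' 90th-percentile brightness under 279; inactive = the rest.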
Experiments:
[1] = rapamycin-like changes in RPL19A-GFP expression – cell-based, S. cerevisiae, multiplex flow cytometry, primary screen (AID 1862; in the data active = percent of DMSO control GFP below about 86%;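 also: lower values mimic rapamycin by blocking the RPL19A rise seen in DMSO cells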); conditions: S. cerevisiae RPL19A-GFP strain, flow cytometry fluorescence, 3 h; at 10 µM; stronger effect = lower value
[2] = TOR pathway GLN3 branch reporter MEP2-GFP changes – S. cerevisiae, multiplex flow cytometry, primary screen (AID 1867;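 active = GFP response, as percent of the DMSO control, above the screen-wide mean plus 3 SD, about 139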;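 also: median GFP channel fluorescence of barcode-gated MEP2-GFP cells measured by flow cytometry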); conditions: S. cerevisiae MEP2-GFP strain, 3 h, at 10 µM, stronger effect = higher value, 100% means same as DMSO wells
[3] = TOR pathway RTG branch CIT2 reporter changes – S. cerevisiae, GFP fusion, multiplex flow cytometry, primary screen (AID 1870;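 active = percent response above a set limit, the screen-wide mean plus 3 SD, cut at about 130% in these data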;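 also: barcoded CIT2-GFP strain pooled with four other GFP strains with rapamycin as positive control; median GFP fluorescence per well over plate mean of DMSO wells so 100% = DMSO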); conditions: S. cerevisiae CIT2-GFP expression, 3 h, at 10 µM, stronger effect = higher value
[4] = TOR pathway LAP4-GFP level changes – S. cerevisiae, multiplex flow cytometry, primary screen (AID 1873;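 active = GFP signal, as percent of the solvent control, above the screen mean plus 3 SD, about 149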); conditions: S. cerevisiae LAP4-GFP expression, 3 h, at 10 µM, stronger effect = higher value
[5] = yeast AGP1-GFP level changes, GLN3 branch – cell-based, multiplex flow cytometry, S. cerevisiae, primary screen (AID 1887;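 active = GFP signal above the screen-wide mean plus 3 SD, that is over about 124.5% of the solvent control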;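 also: AGP1-GFP fusion strain of S. cerevisiae within a five-strain barcoded multiplex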); conditions: 3 h, at 10 µM, stronger effect = higher value
[6] = reduced mouse 2C T cell binding to pMHC/ICAM-1 vesicles – MLPCN validation set, flow cytometry, LFA-1/ICAM-1 modulator project, pilot screen (AID 2523); conditions: 2C mouse CD8+ T cells, at 7 µM, stronger effect = lower value; double positive events: measured here: CD8+/vesicle+ event percentage;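 as to vesicle binding response: mean PE anti-B7-1 fluorescence of CD8+ cells relative to row control; 100% = QL9-loaded vesicles with DMSO vehicle in the same plate row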
[7] = target: Integrin beta-1 (Homo sapiens) + Integrin alpha-4 (Homo sapiens) (UniProt P13612+P05556); experiment: alpha4beta1 integrin LIBS antibody binding reduction – U937 cells, HUTS-21 mAb, flow cytometry, validation set, VLA-4 allosteric modulator project, pilot screen (AID 2674;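 active = inhibition above 50%, about 3 SD of the validation set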;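 also: antibody binding induced by the VLA-4 ligand LDV present at three times its Kd; 0% = LDV ligand with antibody and no compound and 100% = antibody without LDV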); conditions: HUTS-21 LIBS mAb binding, at 6.7 µM, stronger effect = higher value, binding induced by LDV ligand
[8] = calorie-restriction mimetic ROS inhibitors, yeast – validation compound set, pilot screen (AID 2706;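 active = superoxide response below 65% of plate, a cut near 3 SD across the whole screen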;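 also: yeast exposed to compound for one week at 30 degrees C before staining; 100% = mean of all compound wells on the same plate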); conditions: S. cerevisiae aging, superoxide DHE fluorescence; at 10 µM, stronger effect = lower value
[9] = target: Beta-adrenergic receptor kinase 1 (Homo sapiens) (UniProt P25098); experiment: GRK2 binders displacing RNA aptamer, biochemical, validation, human GRK2, bead flow cytometry (AID 488806;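 active = aptamer binding inhibition above 30%, about 3 SD of noise from non-fluorescent compounds; inactive = inhibition at or below 30%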); conditions: bead-bound GRK2, FAM-aptamer displacement, at 10 µM, stronger effect = higher value
[10] = target: AP-2 complex subunit beta (Homo sapiens) (UniProt P63010); experiment: beta-arrestin/AP2 interaction blockers – biochemical, validation set, GST-AP2 beads, flow cytometry, pilot screen (AID 504541;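 active = inhibition above 54%, about 3 SD of non-fluorescent compounds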;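 also: AP2 carries R879A mutation and is captured from E. coli lysate; bead-bound FITC arrestin peptide fluorescence measuring arrestin peptide binding to AP2; 0% = DMSO wells and 100% = excess unlabeled arrestin peptide control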); conditions: FITC arrestin peptide, at 10 µM, stronger effect = higher value, AP2 beta2 appendage fragment, R879A mutant
[11] = cytosolic pH regulators acting via V-ATPase – S. cerevisiae, pHLuorin, HTS validation (AID 504600; in the data active = response above about 15%;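 also: plate controls were DMSO for no effect and reference compound for full effect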); conditions: V-ATPase proton transport, at 10 µM, stronger effect = higher value
[12] = test system: anti-desmoglein-3 scFv antibody binding to human DSG3; experiment: blockers of pathogenic pemphigus antibody–desmoglein-3 binding – biochemical, validation compound set, bead-based, flow cytometry, pilot screen (AID 588368;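 active = binding below the plate cutoff, the plate median minus 3 SD, with a reading above zero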;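 also: signal is the median channel fluorescence of bead-bound GFP antibody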); conditions: Protein G beads, DSG3-Fc, scFv-GFP binding, at 10 µM, stronger effect = lower value
[13] = Nile Red efflux blockade in pump-expressing yeast – validation compound set, multiplex, phenotypic, pilot screen (AID 588506;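 active = efflux inhibition above 0.42, the validation set average plus 4 SD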;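 also: Nile Red retained in cells so higher fluorescence means more efflux inhibition; 0 = negative control wells and 1 = enniatin B 25 µM full block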); conditions: S. cerevisiae pump-expressing triplex, Nile Red efflux flow cytometry; at 10 µM; stronger effect = higher value; the pumps come from Candida albicans
[14] = target: ATP-binding cassette sub-family B member 6 (Homo sapiens) (UniProt Q9NP58); experiment: blockers of ABCB6-driven porphyrin uptake – K562-ABCB6 cells, flow cytometry, validation set, pilot screen (AID 588550;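 active = inhibition above the screen-wide mean plus 3 SD, about 51%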;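 also: 0% = DMSO wells and 100% = benzethonium chloride 70 µM positive control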); conditions: K562-ABCB6 porphyrin accumulation, 1 h, at 10 µM, stronger effect = higher value
[15] = AML differentiation inducers, ER-HoxA9 marrow cells – cell-based, GFP/MAC1 double positive, flow cytometry, validation set, primary screen (AID 588685;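 active = differentiation response of at least 50%, scaled between solvent and reference control, from cells with both markers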;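 also: compound exposure lasts four days before antibody staining and flow analysis; 0% = DMSO wells and 100% = 5 µM fulvestrant positive control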); conditions: stronger effect = higher value, normalized: vehicle 0, fulvestrant 100

Sequence of ATP-binding cassette sub-family B member 6 (Homo sapiens) (Q9NP58 whole entry, looked up): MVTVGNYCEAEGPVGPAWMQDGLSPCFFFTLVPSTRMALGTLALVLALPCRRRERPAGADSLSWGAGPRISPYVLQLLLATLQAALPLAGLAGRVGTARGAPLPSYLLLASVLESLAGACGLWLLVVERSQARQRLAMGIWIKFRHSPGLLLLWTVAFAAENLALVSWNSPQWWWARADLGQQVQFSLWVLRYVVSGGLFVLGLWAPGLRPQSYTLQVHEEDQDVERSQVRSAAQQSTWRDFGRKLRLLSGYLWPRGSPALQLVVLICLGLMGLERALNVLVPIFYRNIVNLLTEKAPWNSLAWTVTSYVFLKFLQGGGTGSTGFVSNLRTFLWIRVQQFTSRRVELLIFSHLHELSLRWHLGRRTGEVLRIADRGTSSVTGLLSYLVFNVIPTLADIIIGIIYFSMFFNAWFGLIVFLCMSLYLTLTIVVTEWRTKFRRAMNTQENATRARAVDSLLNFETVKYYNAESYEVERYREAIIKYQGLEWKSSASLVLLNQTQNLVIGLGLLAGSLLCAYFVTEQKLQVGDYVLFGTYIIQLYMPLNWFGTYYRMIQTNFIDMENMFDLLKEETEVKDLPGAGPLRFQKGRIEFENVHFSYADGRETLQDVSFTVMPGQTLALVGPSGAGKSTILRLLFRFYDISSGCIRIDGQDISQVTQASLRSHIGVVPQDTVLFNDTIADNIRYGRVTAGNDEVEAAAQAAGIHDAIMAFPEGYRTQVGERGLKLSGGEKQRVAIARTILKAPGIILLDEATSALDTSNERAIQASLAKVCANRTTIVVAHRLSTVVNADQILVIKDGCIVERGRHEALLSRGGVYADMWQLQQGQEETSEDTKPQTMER
Sequence of Integrin beta-1 (Homo sapiens) + Integrin alpha-4 (Homo sapiens) (P05556 whole entry, looked up): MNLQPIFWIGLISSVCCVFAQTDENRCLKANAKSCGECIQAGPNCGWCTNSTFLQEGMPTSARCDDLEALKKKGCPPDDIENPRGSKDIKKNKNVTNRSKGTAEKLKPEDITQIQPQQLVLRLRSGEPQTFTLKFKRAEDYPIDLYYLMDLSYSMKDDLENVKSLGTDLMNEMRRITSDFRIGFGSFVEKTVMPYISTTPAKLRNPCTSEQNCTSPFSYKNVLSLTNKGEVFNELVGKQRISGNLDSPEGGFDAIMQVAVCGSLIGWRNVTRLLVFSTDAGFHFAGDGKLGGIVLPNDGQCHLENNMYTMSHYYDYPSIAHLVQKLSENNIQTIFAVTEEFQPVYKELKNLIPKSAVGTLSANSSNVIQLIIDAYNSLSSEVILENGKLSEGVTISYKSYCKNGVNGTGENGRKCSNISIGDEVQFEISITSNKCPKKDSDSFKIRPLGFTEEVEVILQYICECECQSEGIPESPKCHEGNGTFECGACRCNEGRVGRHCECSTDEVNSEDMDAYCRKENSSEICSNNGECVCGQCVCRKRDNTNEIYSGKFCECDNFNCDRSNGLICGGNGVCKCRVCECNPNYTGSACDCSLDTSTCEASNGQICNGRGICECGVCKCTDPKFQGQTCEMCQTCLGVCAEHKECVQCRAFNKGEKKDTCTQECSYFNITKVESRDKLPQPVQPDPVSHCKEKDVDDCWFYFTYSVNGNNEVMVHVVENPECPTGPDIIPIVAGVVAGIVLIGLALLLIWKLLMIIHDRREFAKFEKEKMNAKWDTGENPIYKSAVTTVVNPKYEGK
Sequence of Integrin beta-1 (Homo sapiens) + Integrin alpha-4 (Homo sapiens) (P13612 whole entry, looked up): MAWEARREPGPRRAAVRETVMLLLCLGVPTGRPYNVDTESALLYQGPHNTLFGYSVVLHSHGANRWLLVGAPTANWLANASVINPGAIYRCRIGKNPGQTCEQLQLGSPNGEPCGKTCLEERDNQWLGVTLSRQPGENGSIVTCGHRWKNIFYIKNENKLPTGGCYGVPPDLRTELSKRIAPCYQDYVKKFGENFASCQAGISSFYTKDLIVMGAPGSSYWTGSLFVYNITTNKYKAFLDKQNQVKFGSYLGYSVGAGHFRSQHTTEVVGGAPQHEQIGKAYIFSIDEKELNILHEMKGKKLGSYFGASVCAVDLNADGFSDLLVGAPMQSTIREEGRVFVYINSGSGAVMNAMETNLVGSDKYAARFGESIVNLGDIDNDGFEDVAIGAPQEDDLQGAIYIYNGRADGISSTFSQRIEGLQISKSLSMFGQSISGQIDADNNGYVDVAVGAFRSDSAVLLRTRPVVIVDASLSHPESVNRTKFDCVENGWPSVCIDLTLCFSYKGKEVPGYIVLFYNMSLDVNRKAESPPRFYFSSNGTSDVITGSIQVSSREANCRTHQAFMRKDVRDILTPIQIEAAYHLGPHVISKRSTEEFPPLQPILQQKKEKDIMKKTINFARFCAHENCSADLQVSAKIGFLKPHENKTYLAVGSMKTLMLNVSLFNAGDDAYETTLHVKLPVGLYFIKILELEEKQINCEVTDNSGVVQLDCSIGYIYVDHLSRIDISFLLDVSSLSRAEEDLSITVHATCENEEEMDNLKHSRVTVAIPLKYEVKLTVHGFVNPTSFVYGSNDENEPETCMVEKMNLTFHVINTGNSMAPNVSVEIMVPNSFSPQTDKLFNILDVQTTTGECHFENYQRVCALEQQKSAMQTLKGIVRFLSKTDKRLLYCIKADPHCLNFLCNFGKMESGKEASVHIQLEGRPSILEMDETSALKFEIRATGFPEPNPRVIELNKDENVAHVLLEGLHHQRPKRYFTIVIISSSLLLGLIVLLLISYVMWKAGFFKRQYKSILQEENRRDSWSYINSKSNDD
Sequence of Beta-adrenergic receptor kinase 1 (Homo sapiens) (P25098 whole entry, looked up): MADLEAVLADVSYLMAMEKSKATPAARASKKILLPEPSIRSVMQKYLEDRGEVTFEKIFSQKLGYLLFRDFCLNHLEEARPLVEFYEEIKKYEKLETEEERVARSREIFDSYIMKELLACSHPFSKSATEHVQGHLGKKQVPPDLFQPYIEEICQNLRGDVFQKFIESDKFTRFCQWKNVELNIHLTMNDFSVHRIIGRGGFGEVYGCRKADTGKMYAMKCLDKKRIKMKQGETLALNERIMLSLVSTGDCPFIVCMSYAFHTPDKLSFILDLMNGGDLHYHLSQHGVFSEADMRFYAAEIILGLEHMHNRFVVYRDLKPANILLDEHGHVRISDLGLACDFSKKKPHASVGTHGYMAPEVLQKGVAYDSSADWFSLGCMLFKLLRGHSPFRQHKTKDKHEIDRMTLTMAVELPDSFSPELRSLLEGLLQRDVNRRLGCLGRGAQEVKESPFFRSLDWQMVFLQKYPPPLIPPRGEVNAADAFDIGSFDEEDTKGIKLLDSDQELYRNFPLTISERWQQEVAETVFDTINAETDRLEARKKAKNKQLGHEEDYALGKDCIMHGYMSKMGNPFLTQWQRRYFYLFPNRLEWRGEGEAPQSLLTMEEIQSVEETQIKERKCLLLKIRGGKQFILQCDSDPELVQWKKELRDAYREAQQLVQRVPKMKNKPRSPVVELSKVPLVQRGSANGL
Sequence of AP-2 complex subunit beta (Homo sapiens) (P63010 whole entry, looked up, the tested form may be a part, one chain of several): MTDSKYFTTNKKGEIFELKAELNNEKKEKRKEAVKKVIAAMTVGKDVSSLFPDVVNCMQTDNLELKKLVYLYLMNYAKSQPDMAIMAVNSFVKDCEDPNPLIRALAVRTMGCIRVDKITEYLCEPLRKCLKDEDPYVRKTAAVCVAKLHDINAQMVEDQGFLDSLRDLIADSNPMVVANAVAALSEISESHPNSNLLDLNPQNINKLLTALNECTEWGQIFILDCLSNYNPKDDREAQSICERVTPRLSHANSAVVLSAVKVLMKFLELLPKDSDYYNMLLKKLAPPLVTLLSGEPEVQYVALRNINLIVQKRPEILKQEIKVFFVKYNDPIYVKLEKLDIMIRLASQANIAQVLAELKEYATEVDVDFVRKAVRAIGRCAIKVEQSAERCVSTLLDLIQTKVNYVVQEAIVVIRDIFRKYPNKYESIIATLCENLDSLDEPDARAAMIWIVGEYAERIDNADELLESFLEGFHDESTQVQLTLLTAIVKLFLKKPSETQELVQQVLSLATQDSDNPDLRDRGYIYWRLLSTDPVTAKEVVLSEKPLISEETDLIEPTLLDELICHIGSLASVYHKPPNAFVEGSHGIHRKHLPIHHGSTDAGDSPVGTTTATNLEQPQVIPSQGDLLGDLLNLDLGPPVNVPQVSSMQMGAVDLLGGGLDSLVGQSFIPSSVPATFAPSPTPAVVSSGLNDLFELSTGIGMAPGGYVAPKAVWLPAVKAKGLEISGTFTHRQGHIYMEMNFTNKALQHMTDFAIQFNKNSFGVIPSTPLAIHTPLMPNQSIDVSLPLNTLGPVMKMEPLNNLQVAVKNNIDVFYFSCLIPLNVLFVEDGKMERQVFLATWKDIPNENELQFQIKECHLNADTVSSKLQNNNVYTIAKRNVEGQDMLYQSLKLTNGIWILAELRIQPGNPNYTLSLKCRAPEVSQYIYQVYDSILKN

O=c1c(-c2ccc3c(c2)OCCO3)coc2cc(OC3OC(CO)C(O)C(O)C3O)ccc12 (stereo not given)
63.1%: double positive events [6]
inactive: percent of DMSO control GFP [1] 103% | GFP response vs DMSO [2] 101% | percent response of DMSO control [3] 106% | GFP response vs DMSO [4] 90.3% | GFP response, % of DMSO [5] 103% | vesicle binding response [6] 127% | inhibition [7] 1.62% | superoxide response (% of plate) [8] 93.4% | aptamer binding inhibition [9] 6% | inhibition [10] -2.44% | response [11] -2.72% | binding (% of control) [12] 102% | efflux inhibition (fraction of control) [13] -0.28 | inhibition [14] 8% | differentiation response [15] -14.7%

CCNC(=S)Nc1ccc(OC(F)(F)F)cc1
60.6%: double positive events [6]
inactive: percent of DMSO control GFP [1] 105% | GFP response vs DMSO [2] 107% | percent response of DMSO control [3] 102% | GFP response vs DMSO [4] 103% | GFP response, % of DMSO [5] 98.7% | vesicle binding response [6] 166% | inhibition [7] -1.17% | superoxide response (% of plate) [8] 93.5% | aptamer binding inhibition [9] 1% | inhibition [10] 43.4% | response [11] -22.5% | binding (% of control) [12] 101% | efflux inhibition (fraction of control) [13] -0.05 | inhibition [14] -3% | differentiation response [15] 11.1%

COc1ccc2[nH]cc(CCNC(=O)C3CCCNC3=O)c2c1 (stereo not given)
inactive: percent of DMSO control GFP [1] 103% | GFP response vs DMSO [2] 97.9% | percent response of DMSO control [3] 104% | GFP response vs DMSO [4] 104% | GFP response, % of DMSO [5] 105% | vesicle binding response [6] 218% | inhibition [7] -2.11% | superoxide response (% of plate) [8] 100% | aptamer binding inhibition [9] -7% | inhibition [10] -18.5% | response [11] 2.02% | binding (% of control) [12] 103% | efflux inhibition (fraction of control) [13] -0.24 | inhibition [14] 7% | differentiation response [15] 6.26%
57.5%: double positive events [6]

Cc1ccc(C(CC(=O)NCc2ccco2)c2ccc(OC(C)C)cc2)cc1 (stereo not given)
inactive: percent of DMSO control GFP [1] 99.8% | GFP response vs DMSO [2] 106% | percent response of DMSO control [3] 96.9% | GFP response vs DMSO [4] 103% | GFP response, % of DMSO [5] 96.9% | vesicle binding response [6] 165% | inhibition [7] -138% | superoxide response (% of plate) [8] 103% | aptamer binding inhibition [9] 2% | inhibition [10] 37.9% | response [11] -2.51% | binding (% of control) [12] 97.7% | inhibition [14] 12% | differentiation response [15] -6.66%
60.4%: double positive events [6]
active: efflux inhibition (fraction of control) [13] 0.67

NC(=O)c1c(-c2ccccc2)oc2ccc(O)cc12
inactive: percent of DMSO control GFP [1] 100% | GFP response vs DMSO [2] 97.9% | percent response of DMSO control [3] 90% | GFP response vs DMSO [4] 100% | GFP response, % of DMSO [5] 98.5% | vesicle binding response [6] 260% | inhibition [7] 14.7% | superoxide response (% of plate) [8] 90.9% | aptamer binding inhibition [9] 0% | inhibition [10] -7.96% | response [11] -1.1% | binding (% of control) [12] 102% | efflux inhibition (fraction of control) [13] -0.09 | inhibition [14] 10% | differentiation response [15] -13.1%
66.7%: double positive events [6]

O=C(O)CCCCCCCC(=O)O
58.5%: double positive events [6]
inactive: percent of DMSO control GFP [1] 100% | GFP response vs DMSO [2] 99.9% | percent response of DMSO control [3] 90% | GFP response vs DMSO [4] 117% | GFP response, % of DMSO [5] 97.5% | vesicle binding response [6] 171% | inhibition [7] -6.77% | superoxide response (% of plate) [8] 101% | aptamer binding inhibition [9] 4% | inhibition [10] 12.5% | response [11] 0.2% | binding (% of control) [12] 99% | efflux inhibition (fraction of control) [13] 0.14 | inhibition [14] -18% | differentiation response [15] 24%

O=C1CCCN1CCCn1cnc2c([nH]c3ccc(F)cc32)c1=O
inactive: percent of DMSO control GFP [1] 105% | GFP response vs DMSO [2] 104% | percent response of DMSO control [3] 101% | GFP response vs DMSO [4] 89.3% | GFP response, % of DMSO [5] 101% | vesicle binding response [6] 124% | inhibition [7] 10.9% | superoxide response (% of plate) [8] 114% | aptamer binding inhibition [9] -1% | inhibition [10] -10.6% | response [11] 1.63% | binding (% of control) [12] 100% | efflux inhibition (fraction of control) [13] -0.28 | inhibition [14] 10% | differentiation response [15] -27.6%
57.6%: double positive events [6]

CC1(C)Cc2ccccc2C(C(Cc2ccccc2)C(N)=O)=N1 (stereo not given)
active: efflux inhibition (fraction of control) [13] 0.44
inactive: percent of DMSO control GFP [1] 100% | GFP response vs DMSO [2] 99.9% | percent response of DMSO control [3] 106% | GFP response vs DMSO [4] 89.3% | GFP response, % of DMSO [5] 92.7% | vesicle binding response [6] 132% | inhibition [7] 24% | superoxide response (% of plate) [8] 116% | aptamer binding inhibition [9] 3% | inhibition [10] -4.92% | response [11] 6.35% | binding (% of control) [12] 101% | inhibition [14] 9% | differentiation response [15] -5.05%
51%: double positive events [6]

COC(=O)c1ccccc1OCCOCCOc1cccc2ccc(C)nc12
49.8%: double positive events [6]
inactive: percent of DMSO control GFP [1] 106% | GFP response vs DMSO [2] 103% | percent response of DMSO control [3] 99.8% | GFP response vs DMSO [4] 90.3% | GFP response, % of DMSO [5] 100% | vesicle binding response [6] 145% | inhibition [7] 14.7% | superoxide response (% of plate) [8] 116% | aptamer binding inhibition [9] 2% | inhibition [10] -2.13% | response [11] 4.14% | binding (% of control) [12] 103% | efflux inhibition (fraction of control) [13] -0.05 | inhibition [14] 9% | differentiation response [15] -13.1%

Cc1cc(-c2nn(-c3ccccc3F)cc2CN2CCC(O)CC2)c(C)s1
47.2%: double positive events [6]
inactive: percent of DMSO control GFP [1] 102% | GFP response vs DMSO [2] 98.9% | percent response of DMSO control [3] 104% | GFP response vs DMSO [4] 93.3% | GFP response, % of DMSO [5] 95.5% | vesicle binding response [6] 132% | inhibition [7] -7.7% | superoxide response (% of plate) [8] 93.1% | aptamer binding inhibition [9] 4% | inhibition [10] -9.39% | response [11] 0.7% | binding (% of control) [12] 98.3% | efflux inhibition (fraction of control) [13] -0.35 | inhibition [14] 10% | differentiation response [15] -30.9%

Reference: PubChem BioAssay
